Test results: PubChem BioAssay (NCI)
This is part of a sample that, as a whole, favours compounds with a hit. Of some 83,000 tested, about 20% had one in any assay.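 In brief: 96-well plates, 48 h treatment, single concentration, percent growth endpoint.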 The source made the active and inactive calls. Rule for the calls: active = growth percent below 10; inactive = the rest.

Columns and labels:
Experiment in all cases: NCI-60 one-dose screen, 48 h (100 = growth as untreated, 0 = no growth, -100 = all killed)
Details in all cases: 10 µM unless noted
[1] = system: SR leukemia
[2] = system: RPMI-8226 leukemia
[3] = system: OVCAR-8 ovarian
[4] = system: OVCAR-5 ovarian
[5] = system: OVCAR-4 ovarian
[6] = system: SK-OV-3 ovarian
[7] = system: IGROV1 ovarian
[8] = system: OVCAR-3 ovarian
[9] = system: HS 578T breast
[10] = system: NCI/ADR-RES ovarian

Measured: growth

FC(F)(F)c1ccc(-c2cn3nc(-c4c[nH]c5ccc(Br)cc45)sc3n2)cc1
inactive: [1] 85.9% | [2] 107% | [3] 105% | [4] 95.5% | [5] 102% | [6] 92.7% | [7] 73.2% | [8] 107% | [9] 89.1% | [10] 96%

COc1cc(/C=C/c2cc(/C=C/c3ccc(O)c(OC)c3)n(-c3c(Cl)cccc3Cl)c(=O)n2)ccc1O
inactive: [4] 57.6% | [5] 56.3% | [6] 47.7% | [7] 33.5% | [8] 10.7% | [9] 36.3% | [10] 55.2%
active: [1] 4.12% | [2] 0.562% | [3] 7.53%

Cc1cc(N2CCCC2)nc(NC2CCCC(Nc3ccnc4cc(Cl)ccc34)C2)n1 (stereo not given)
inactive: [5] 17.1%
active: [1] -56.6% | [2] -55.6% | [3] -69.8% | [4] -14.8% | [6] -29% | [7] -27.5% | [8] -53.2% | [9] -41.6% | [10] -10.1%

Cc1cc(N2CCSCC2)nc(NC2CCCC(Nc3ccnc4cc(Cl)ccc34)C2)n1 (stereo not given)
inactive: [4] 29.7% | [5] 16.8% | [6] 34.8%
active: [1] -54% | [2] -52.6% | [3] -20.9% | [7] -16.1% | [8] -38.4% | [9] -34.2% | [10] 1.15%

COc1ccc(/C=N/C2=C(C#N)C(c3ccc(N(C)C)cc3)c3ccc4ccccc4c3O2)cc1 (stereo not given)
inactive: [1] 19.4% | [2] 63% | [3] 85.8% | [4] 88% | [5] 86.8% | [6] 73.7% | [7] 39.5% | [8] 38.2% | [9] 58.6% | [10] 46.7%

O=C1c2cc3c(cc2-c2c1c1cc(F)c(F)cc1c(=O)n2CCCn1ccnc1)OCO3
active: [1] -2.4% | [2] -10.1% | [4] 2.22% | [6] 6.12% | [8] -7.17% | [10] 6.95%
inactive: [3] 12.1% | [5] 20.9% | [7] 21.2% | [9] 52.5%

COc1ccc(NC2=C(Sc3nc(C)cc(C)n3)C(=O)N(Cc3ccccc3)C2=O)cc1Cl
inactive: [1] 63.4% [30 µM] | [2] 39.3% [30 µM] | [3] 29.3% [30 µM] | [4] 124% [30 µM] | [5] 78.6% [30 µM] | [6] 117% [30 µM] | [7] 113% [30 µM] | [8] 92% [30 µM] | [10] 63.5% [30 µM]
active: [9] -21.7% [30 µM]

O=C(C(=O)c1ccc2c(c1)OCO2)c1ccc2c(c1)OCO2
inactive: [1] 106% | [2] 101% | [3] 95.3% | [4] 109% | [5] 99.8% | [6] 114% | [7] 124% | [8] 105% | [9] 96.3% | [10] 117%

COCCNc1ccc2c3c(cccc13)C(=O)N(CCN(C)C)C2=O
inactive: [3] 22.3% | [4] 30.5% | [5] 31.6% | [6] 22.9% | [7] 18.1% | [8] 17.9% | [9] 50.8% | [10] 31.4%
active: [1] -40.1% | [2] -0.282%

COc1ccc(-c2nc(SCC(=O)Nc3ccc(C(=O)/C=C/c4ccc(Cl)cc4)cc3)[nH]c(=O)c2C#N)cc1
inactive: [1] 72.3% | [2] 98.3% | [3] 106% | [4] 109% | [5] 99.8% | [6] 96.2% | [7] 111% | [8] 101% | [9] 81.3% | [10] 102%

COc1cc(-c2nc3cc(Cl)c(Cl)cc3[nH]2)ccc1OCC(=O)N=Nc1c(O)[nH]c2ccccc12
active: [1] -27.7% | [2] -45.2% | [3] -59% | [4] -75% | [5] -92.7% | [6] -28.2% | [7] -86.8% | [8] -98.1% | [9] -47.9%
inactive: [10] 85.3%

Cc1ccccc1COc1ccc(-c2onc(C)c2-c2ccc(Cl)cc2)cc1
inactive: [1] 34% | [2] 81% | [3] 75.8% | [4] 87.6% | [5] 82.7% | [6] 59.5% | [7] 52.5% | [8] 20.7% | [9] 59.4% | [10] 39.2%
